Assay results: the supplement of paper PMC6555819

System: VDR:RXRa (NR concentration 270 nM, RXRa partner concentration 90 nM)
Experiment: PBM binding z-score (relative to random genomic background probes); higher = stronger binding; sequences stand for … in GC…GCGATTGACAGCGTAGAATGAAGG
Method: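 Protein-binding microarray (Agilent 4x180K custom design, double-stranded 60-nt probes: 5' GC cap, 34-nt variable region, 24-nt constant primer region; full probe sequence given). Purified or IVT nuclear receptor:RXRα heterodimers (3:1 NR:RXRα, mostly 270:90 nM) or homodimers were incubated for 1 h in PBS with 2% milk and no ligand, then detected with Alexa488 antibodies. Fluorescence from o1-orientation probes (~5 replicates averaged) was converted to z-scores against 500 random hg19 background probes. Variable regions are seed direct-repeat (DR0–DR5) sites, all their single-nucleotide variants and half-site ablations.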

Row | Sequence | PBM binding z-score
1 | AGTATGAGGTTATACGTAGATCAGGGAAGAAAGT | 1.34
2 | TCTTGTAGATCAGCAGGTTAAGAAAGCTGGCCAA | 0.357
3 | CGTCAGAGTTCAACTAAGGTAACGTAAAGCACGC | 5.28
4 | ACTATTAGGTGAGACGAGGGCAACCGATAGGTTG | 1.77
5 | GCTATTAGTTGAAAGGGCAAACGAATGATTCTCG | 0.622
6 | ACCATTAGTTGACTTAGGGCAACCGATACGACGC | 0.475
7 | CATACAGGGCCAGCTAGGCCAGAGTAGGGACGGC | -0.78
8 | GCAGACAGGTGAAACGCAGGTAACTCGGGGTGGC | -0.198
9 | CAAACTAGGTCAAGAGGTCAACGTCCGCTTCCCG | 5.97
10 | CATACTAGGTCACCGGAAGGTCAAAGTCCGCATG | 6.08
11 | ACAAGCAGGCCAAGTTTGGGTCACTCAAACAAAG | 0.676
12 | TAGCCTAGGTCAGGCGGGCCAGTATAGTGTCGGC | 0.804
13 | TAGCCTAGGTCAGATCGGGCCAGTACACGCTATA | 0.906
14 | CGTCCAGGGTCAAAGGTCAGTGAAGAGATGACGG | 6.53
15 | TCTGCTAGGTCAGTGGGTCAGCTAACGAGCTGCC | 1.5
16 | ACTAGCAGGCCAAGGGTCGCTCAAGATTAGTCCG | 0.00609
17 | TCTCGGAGGACACGAGGGTCAGAGCTTTCCAGAG | 1.7
18 | AGAACGAGGGCAATGAGGTGATAGCACGGGTGGC | 3.78
19 | TTACCAAGGTGCAGGTCGTTGATCCCTCTGTAGA | 0.558
20 | CCTTACGGGTCAGTCCAGGTTATAGCATCGGAGT | 2.9

Row | Sequence | PBM binding z-score
21 | ATATGTAAGTTAGCTGGGGTCATTCAGACTAGGC | 5.25
22 | CGTCCAAGGTCATAGGAGGTCAGTGAAGACAGAT | 6.46
23 | CCTGCTAGGTCATTGTCAGCTAATCTACAGTATG | 1.66
24 | CGAACTAGGTCATCCAGCACAGTGAATACATTGA | 2.34
25 | TCATATAGATAATACAGGTGAAAGTCGGCATCTA | 1.17
26 | ATCTCAAGGTAACAAGTTCAGTGAAAGAGAGGAC | 2.8
27 | GCGACTGGGGCAAAGCAGGTTAACATAAGGTTGG | 0.364
28 | CCTGTTAGGTCATGGTCAGCTAATCTACAGTATG | 2.02
29 | TAGCCTGGGTCATTGGGCCAGTATAGTACGCATC | 1.97
30 | CTTCAAAGTTCAACTAAGGTAACGTAAAGCACGC | 4.63
31 | ACAGACGGGTGAGTGAAGGTAACTCAGCTGGACG | -0.422
32 | ACTATTAGTTGAGACGAGTGCAACCGATAGGTTG | 0.942
33 | GATACAGGGTCAGCTAGTGGCCAGAGTATGGAAA | 2.34
34 | AATACAGGGTCACTAGGCCAGAGTCGGTACGAAT | 4.03
35 | CCTAGTTGGTCAGGAGCTCACACACCGGATATGA | 0.0372
36 | CCTAGTTGGTCAGGAGGTCACACTCCGGATATGA | 3.82
37 | ATCTGTAGGTAAAGTTCAGTGAAAGATCGATAGA | 1.24
38 | GATACAGGGCCAAGGCCAGAGTACGCGTATTGAT | -0.59
39 | CAAACTAGGTCATGAGGTCAAAGTCCGCTTCCCG | 6.08
40 | GCGACTGGGGCAAAGCAGGTGACCATAAGGTTGG | -0.478
